Screening data (PubChem BioAssay)
HT1080 IDH1KD tx: qHTS for induction of synthetic lethality in tumor cells producing 2HG: qHTS for the HT-1080-IDH1KD cell line; HT-1080 IDH1 knockdown viability, ATP luminescence, 48 h; Potency, µM (doses to about 46.1 µM), for the others: top-dose activity, negative = toxicity, hits mostly cytotoxic; AID 686971, 2013; 360,000 tested, 2% active;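 also: 0% = DMSO wells and -100% = cell-free medium wells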
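Luminescent ATP read-out (CellTiter-Glo, 10 min at room temperature) after 48 h compound exposure at 37 °C gave viability of IDH1-knockdown HT-1080 cells. Activity was normalised to DMSO and cell-free wells, then fitted as concentration-response curves.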
ATXN2 expr inh: Primary qHTS for Inhibitors of ATXN expression; HEK-293 ATXN2-luciferase reporter, luminescence, 24 h; Potency, µM (doses to about 57 µM), without a hit: at the highest dose activity change, negative = inhibition, most hits filed as inhibitors; 360,000 tested, 0.72% active; AID 1745845, 2022; also: % is scaled to controls: 0 for no effect and ±100 for the full control effect; nearly all actives have a fitted effect of over 55% in size
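ATXN2-luciferase reporter cells (luciferase flanked by upstream and downstream ATXN2 gene portions) were treated 24 h at 37 °C with compounds at up to 57 uM. SteadyGlo luminescence gave expression; GF-AFC fluorescence gave viability.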
HepG2 tox: qHTS for Inhibitors of TGF-b: Cytotox Counterscreen | HepG2 CAGA-GFP viability, ATP luminescence, 18 h | Potency, µM (doses to about 46.1 µM), for the others: at the top dose activity change, negative = cytotoxicity, actives largely listed as cytotoxic | 410,000 tested, 0.76% active | AID 588856, 2011
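CellTiter-Glo luminescence gave cytotoxicity after 18 hours at 37 degrees C. The cells were HepG2 CAGA-GFP in 1% FBS DMEM, stimulated with 500 pg/mL TGF-beta after compound addition. %Activity was normalised to no-cell wells (complete cell-killing) and DMSO (no toxicity), and curves were fitted and classified.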
ATXN viability: Viability Counterscreen for Primary qHTS for Inhibitors of ATXN expression; AID 651635, 2014; S2 cells (HEK-293 line with an ATXN2-luciferase reporter) viability, CellTiter-Fluor protease fluorescence, 24 h; 400,000 tested, 0.49% active; Potency, µM (top dose mostly 56.7 µM), actives largely listed as cytotoxic; also: nearly all actives have a fitted effect of over 40% in size
TGFb inhibitor: qHTS for Inhibitors of TGF-b. HepG2 CAGA-GFP TGF-b/SMAD3 reporter, GFP fluorescence, 18 h; TGF-beta stimulated, 500 pg/mL final. Potency, µM (titrated, usually from 46.1 µM), without a hit: top-dose activity, negative = inhibition, actives largely listed as inhibitors. 410,000 tested, 1.2% active; also: % is scaled to controls: 0 for no effect and ±100 for the full control effect; nearly all actives have a fitted effect of over 65% in size
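Cell-based qHTS in HEPG2 carrying a CAGA-GFP Smad reporter; compounds added before 500 pg/mL final TGF-beta, 18 h incubation at 37 degrees C, GFP fluorescence quantified per cell by imaging cytometry.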
HT1080NT lethal: qHTS for induction of synthetic lethality in tumor cells producing 2HG: qHTS for the HT-1080-NT fibrosarcoma cell line; HT-1080-NT fibrosarcoma viability, CellTiter-Glo ATP luminescence, 48 h; Potency, µM (series often up to 46.1 µM), for inactives: at the highest dose activity, negative = less viability, actives largely listed as cytotoxic; AID 686970, 2013; 360,000 tested, 1.6% active;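 also: NT is the 2HG producing partner of a matched IDH1 knockdown line; 0% = DMSO-treated cells and -100% = media-only wells without cells; nearly all actives have a fitted effect of over 55% in size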
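HT-1080-NT fibrosarcoma cells (2HG-overproducing), 750 cells/well in RPMI with 5% FBS, dosed after 2 h and incubated 48 h at 37C. CellTiter-Glo luminescence normalized to DMSO and no-cell wells; concentration-response curves fitted and classed.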
Starred values were filed as active, the others as inactive. Sampled rows, rich in hits. Any-hit rate of the full collection: about 3.8%. Calls follow the shape of the dose curve; as a rule, active = well fitted curve in the direction sought with a large enough effect; inconclusive = small, poorly fitted or top-dose-only effect, or another doubt; inactive = no such curve, though single readings can be large; an effect the other way counts as inactive or inconclusive. Potency is read from the fitted curve at half-maximal effect.

What do the screens show for `CC(=O)Nc1ccccc1-c1nc(CNC(=O)c2cccc(-n3cccn3)c2)c(C)o1`?
ATXN viability: inactive

What do the screens show for `Fc1ccc(-[n+]2nc(Nc3ccccc3)sc2-c2c(Cl)cccc2Cl)cc1`?
HT1080 IDH1KD tx: -23%; ATXN2 expr inh: inconclusive; HepG2 tox: 11µM*; TGFb inhibitor: inconclusive; HT1080NT lethal: inconclusive

What do the screens show for `O=C(CSc1c2c(nc3cc(Cl)ccc13)CCCC2)N1CCN(c2ccccc2)CC1`?
HepG2 tox: -90%; TGFb inhibitor: inconclusive

How did CSc1ccc(CCNC(=O)c2c(C)nn(-c3ccc(F)cc3)c2-n2cccc2)cc1 do in these assays?
ATXN2 expr inh: inconclusive; HepG2 tox: -18%; ATXN viability: inconclusive; TGFb inhibitor: inconclusive

How did CCN(CC)S(=O)(=O)c1ccc(NC(=O)Nc2cccc(C(F)(F)F)c2)cc1 do in these assays?
HT1080 IDH1KD tx: inconclusive; ATXN2 expr inh: 20µM*; HepG2 tox: 11µM*; ATXN viability: inconclusive; TGFb inhibitor: inconclusive; HT1080NT lethal: inconclusive

How did COc1ccccc1C(O)c1nccn1Cc1ccccc1 (configuration not stated) do in these assays?
HepG2 tox: 4%; TGFb inhibitor: 14%

Results for Cc1cccc(NC(=O)CSc2nc(C)c(Cc3ccccc3)c(=O)[nH]2)c1 ?
HT1080 IDH1KD tx: -12%; ATXN2 expr inh: 5%; HepG2 tox: -18%; ATXN viability: inactive; TGFb inhibitor: inconclusive; HT1080NT lethal: -13%

What do the screens show for `CN(C)c1ccc(/C=C/c2cc(=O)[nH]c3ccccc23)cc1`?
HepG2 tox: 2%; TGFb inhibitor: -7%

Results for COc1ccc(-c2n(Cc3ccccc3)c3ccccc3[n+]2Cc2ccccc2)cc1 ?
HT1080 IDH1KD tx: 5.8µM*; ATXN2 expr inh: inconclusive; HepG2 tox: -45%; ATXN viability: inactive; TGFb inhibitor: 7.9µM*; HT1080NT lethal: 4.6µM*

How did COc1cccc(S(=O)(=O)N(C)C[C@H]2OCc3cnnn3CCCC(=O)N([C@H](C)CO)C[C@H]2C)c1 do in these assays?
HT1080 IDH1KD tx: -10%; ATXN2 expr inh: -2%; HepG2 tox: 18µM*; ATXN viability: inactive; TGFb inhibitor: -6%; HT1080NT lethal: -4%

Results for O=C(N/N=C/c1ccccc1Cl)c1n[nH]c2c1CCCC2 ?
HT1080 IDH1KD tx: 2%; HepG2 tox: -33%; ATXN viability: inactive; TGFb inhibitor: 4%; HT1080NT lethal: 3%

How did Nc1cc2c3c(cccc3c1)C(=O)N(CCN1CCCC1)C2=O do in these assays?
HT1080 IDH1KD tx: inconclusive; ATXN2 expr inh: inconclusive; HepG2 tox: -15%; ATXN viability: inconclusive; TGFb inhibitor: inconclusive; HT1080NT lethal: 21µM*
